Source: PubChem BioAssay AID1851 (National Center for Advancing Translational Sciences (NCATS), 2009)
Several values for one entry are separate records, joined by “and”; a condition that tells them apart may be missing. Identical values can stand only once. The campaign covered roughly 16,000 compounds. About 2,600 (16%) were called active. Roughly 20% stayed inconclusive and do not appear here. The entries come from a sample that favours actives as a whole. Values without a mark were called inactive. Calls come from the whole dose curve; as a rule, active = well fitted curve in the direction sought with a large enough effect; inconclusive = small, poorly fitted or top-dose-only effect, or effect the other way; inactive = no such curve, though single readings can be large or run the other way.

These compounds were tested against Cytochrome P450 2D6 (Homo sapiens) (UniProt P10635) (assay: Cytochrome panel assay with activity outcomes). Details: recombinant CYP, pro-luciferin dealkylation, luminescence, p450-cyp2d6; series mostly up to 57.1 µM; activity, negative = inhibition: at the top concentration.
% is set by controls: 0 for no effect and ±100 for the full control effect.

Sequence of Cytochrome P450 2D6 (Homo sapiens) (P10635 whole entry, looked up): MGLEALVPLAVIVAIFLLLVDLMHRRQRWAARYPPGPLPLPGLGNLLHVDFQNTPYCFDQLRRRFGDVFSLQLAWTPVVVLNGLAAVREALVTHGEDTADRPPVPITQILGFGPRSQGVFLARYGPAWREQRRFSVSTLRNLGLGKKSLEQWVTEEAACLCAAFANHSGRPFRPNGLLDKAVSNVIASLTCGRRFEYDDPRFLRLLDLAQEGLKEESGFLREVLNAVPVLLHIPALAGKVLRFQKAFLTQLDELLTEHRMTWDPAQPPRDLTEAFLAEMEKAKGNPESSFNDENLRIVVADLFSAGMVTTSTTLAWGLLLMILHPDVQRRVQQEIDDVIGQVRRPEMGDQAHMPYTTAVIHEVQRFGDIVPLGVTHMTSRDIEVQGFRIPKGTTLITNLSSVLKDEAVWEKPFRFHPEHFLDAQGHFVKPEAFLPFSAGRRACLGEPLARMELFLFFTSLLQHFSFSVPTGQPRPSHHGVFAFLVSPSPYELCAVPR

Structure (SMILES) | activity, negative = inhibition | AC50
CN(C(=O)Cc1ccccc1)[C@H](CN1CCCC1)c1ccccc1 | – | 3.16 µM (active)
C[C@](N)(CCP(=O)(O)O)C(=O)O | 8.58% | –
O=C(Nc1ccccc1)N1CC[C@@]2(CCCN(C(=O)Oc3ccccc3)C2)C1 | -0.759% | –
CN1C2CCC1/C(=C\c1ccccc1)C(=O)/C2=C\c1ccccc1 | – | 0.158 µM (active)
c1cc(C2N3CCCN2CC3)ccn1 (centres undefined) | 15.8% [at 11.4 µM] | –
CC(=O)O[C@H]1CC[C@@]2(C)[C@@H](CC[C@H]3[C@H]2CC(=O)[C@]2(C)[C@@H]3C[C@@H](N3CC3)[C@H]2C(C)=O)C1 | -8.74% [at 11.4 µM] | –
c1ccc(N2CCC3(CCNCC3)CC2)nc1 | – | 1.26 µM (active)
CC1(C)N=C(N)N=C(N)N1c1cccc(C(=O)Nc2ccc(S(=O)(=O)F)cc2)c1 | – | 2 µM (active)
COC1=C(C)C(=O)c2c(c(COC(N)=O)c3n2C[C@@H]2[C@@H]3N2C)C1=O (some centres undefined) | – | 1.58 µM (active)
COC(=O)[C@@H]1[C@@H](O)[C@@]2(O)c3c(OC)cc(OC)cc3O[C@@]2(c2ccc(OC)cc2)[C@H]1c1ccccc1 | 18.2% [at 11.4 µM] | –
C[C@@]12CC[C@H]3[C@@H](CCC4=C(O)C(=O)CC[C@]43C)[C@H]1CCC2=O | -13.5% | –
COc1ccc2c(c1)[C@]13CCCC[C@@H]1[C@H](C2)NCC3 | – | 6.31 µM (active)
O=C(O)Cc1ccc([N+](=O)[O-])cc1[N+](=O)[O-] | 5.45% [at 11.4 µM] | –
NC[C@@H](CC(=O)O)c1ccc(Cl)cc1 | – | inactive
Cc1sc2c(c1C)C(c1ccc(C(C)(C)C)cc1)=NCC(=O)N2CC(=O)Nc1nccs1 | -25.8% | –
Cn1c[n+](C)cc1C(O)c1ccccc1 (centres undefined) | -5.07% | –
COc1ccc(C(=O)O[C@H]2CC[C@@]3(C)[C@H]4CC[C@H]5[C@]3(C[C@]3(O)[C@H]6CN7C[C@H](C)CC[C@H]7[C@](C)(O)[C@]6(O)[C@H](O)C[C@]53O)O[C@]24O)cc1OC | 13.4% [at 11.4 µM] | –
N=C1c2ccccc2CN1NC(=O)c1ccc(Cl)cc1 | – | 0.794 µM (active)
CCCCN1C(=O)C(C2c3ccccc3C(=O)N2Cc2ccccc2)C(=O)NC1=S (centres undefined) | 3.38% | –
N[C@H](Cn1ccc(=O)[nH]c1=O)C(=O)O | – | 3.98 µM (active)
O=C(O)C[O][Sb][O]CC(=O)O | 2.9% [at 11.4 µM] | –
CN1CCc2cc(O)cc3c2[C@H]1Cc1ccc(O)c(O)c1-3 | -16% | –
Cc1cc(C(C)(C)C)cc(C)c1CC1=NCCN1 | – | 31.6 µM (active) and 3.98 µM (active)
CC1=C(C)[N+](=O)C2(O)CCCCC2(C)N1[O-] (centres undefined) | 18.1% | –
C=C1C/C(=C\C)C(=O)O[C@@H]2CCN3CC=C(COC(=O)[C@@]1(C)O)[C@H]23 | 3.61% [at 25.6 µM] | –
O=C(Nc1ccc(F)cc1F)c1cccnc1Oc1cccc(C(F)(F)F)c1 | 9.56% | –
CCC1=C(C[C@H]2NCCc3ccccc32)C[C@@H]2c3cc(OC)c(OC)cc3CCN2C1 | – | 2.51 µM (active)
CCCCc1nc2ccccc2c(=O)n1-c1ccccc1[N+](=O)[O-] | -22.1% | –
NC[C@@H](O)CSP(=O)(O)O | 3.14% [at 11.4 µM] | –
